According to PubChem BioAssay:
Unmarked numbers belong to inactive results. The source made the active and inactive calls.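 The calls were made as follows: active = z-score of at least 1.8 in each of two replicates, scored against plate mean and spread of sample wells; inactive = the rest.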

Assay: galactose survival enhancers in mitochondrial complex I cybrids – cell-based, galactose medium, ATP luminescence, primary screen (AID 1645843);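 also: positive z means more ATP and so rescue of galactose-driven cybrid death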
Settings: complex I mutant cybrid cells, 72 h, stronger effect = higher value

Compared with CN(C)Cc1cn(C2CCN(C(=O)C3CCCCCC3)CC2)nn1, O=C(C1CCCCCC1)N1CCC(n2cc(C3CC3)nn2)CC1 is lower in z-score: -0.49 for the first, -0.53 for the second.

First: Cc1ccsc1-c1cccc(C(=O)c2nccn2C)c1
Second: Cc1ccc(F)cc1-c1cccc(C(=O)c2nccn2C)c1
The z-score of the first is higher: 0.225 for the first, -0.54 for the second.

Going from Cc1sc2ncnc(N3CCC(Cn4cc(C(C)(C)N)nn4)CC3)c2c1C to COc1ccc(-c2ncnc3sc(C)c(C)c23)c(OC)c1, the z-score rises from -0.55 to 0.66.

First: CCC1(CC)CC1C(=O)N1CCC(n2cc(C3CCCCC3)nn2)CC1 (stereo not given)
Second: O=C(c1cn2cccnc2n1)N1CCCC(Cn2cc(C3CCCC3)nn2)C1 (stereo not given)
The z-score of the first is higher: 0.07 for the first, -0.49 for the second.

Going from COc1cccc2ccc(-c3ccc(C(=O)N(C)C)cc3)nc12 to CN(Cc1nc(-c2cccnc2)no1)C(=O)c1nc2ccccc2s1, the z-score falls from 1.37 to 0.26.

Going from CCc1nc(C)ccc1OCC(=O)N1CCc2[nH]nc(C3CCC3)c2C1 to COc1cccc2c(C)cc(N3CCC[C@H]3CO)nc12, the z-score rises from -0.6 to -0.095.

Going from CCOC(=O)c1ccc(N2CCC(c3ccccc3F)C2)nc1 (stereo not given) to Cc1cc(N2CCCC(Cn3cc(CN)nn3)C2)nc(-c2ccccc2O)n1 (stereo not given), the z-score falls from -0.015 to -0.9.

Going from COc1ccc(CN[C@@H]2CS(=O)(=O)C[C@H]2O)cc1OCc1ccc(F)cc1 to N#Cc1ccc(C(=O)N2CCNC(=O)C2Cc2ccccc2)cc1 (stereo not given), the z-score rises from -0.735 to -0.47.

Going from CCCCCNC(=O)N1CCC2(CC1)Nc1ccccc1N(CC1CC1)C2=O to CCCCC(CC)CN1CCC(n2cc(CNC)nn2)CC1 (stereo not given), the z-score rises from 0.705 to 1.

Going from Cc1ccc2nc(-c3cnc(C(C)(C)C)nc3)cc(C(=O)N(C)C(C)C)c2c1 to Cc1ccc2nc(-c3cnc(CCC(C)C)nc3)c(C)c(C(=O)N(C)C)c2c1, the z-score falls from -0.47 to -0.51.

Compared with COc1cccc(-n2cc(-c3ccnc(N(C)CCn4ccnc4)n3)cn2)c1, Cn1ncc2[nH]c(-c3cc(F)ccc3-n3cccn3)nc21 is lower in z-score: 1.84 for the first, -0.56 for the second.

Going from COc1cc(-c2cccc(C)c2C)nc(N)n1 to COc1ccc(OC)c(-c2ncnc3sc(C)c(C)c23)c1, the z-score rises from -0.335 to 0.645.

First: OC1(c2ccccc2)CCN(Cc2ccccc2Cl)C1 (stereo not given)
Second: O=C(O)C1(Oc2cccc(-c3cccc4ncccc34)c2)CCCC1
The z-score of the first is lower: -1.11 for the first, -0.5 for the second.

Compared with CCOC(=O)c1cc(C)nc(N2CCCC(c3nc(C(C)C)no3)C2)n1 (stereo not given), Cc1cc(C)c(C(=O)N2CCCCC2CCN2CCCC2=O)cc1C (stereo not given) is higher in z-score: -0.54 for the first, -0.46 for the second.

First: O=C(c1ccc(OC2(C(=O)O)CCSCC2)cc1)N1CCOCC1
Second: Cc1cc(CN2CCNCC2)ccc1OC1(C(=O)O)CCSCC1
The z-score of the first is lower: -0.515 for the first, 0.115 for the second.

Compared with Cc1cc(C(F)(F)F)nc(CNC(=O)c2ccc3nccnc3c2)n1, Cc1ccc(-c2ncccc2OC2(C(=O)O)CCCC2)cc1C is lower in z-score: -0.69 for the first, -0.735 for the second.

Going from CCCn1nc(NC(=O)Cn2ccc(-c3ccccc3F)n2)c2ccccc21 to NCCCNC1CCN(c2ccc(-c3cccc(F)c3)cc2)CC1, the z-score falls from -1.28 to -1.31.

First: CN1CCN(c2ccc3cc(Cl)ccc3n2)CC1=O
Second: CC(C)Cc1noc(C2C3CCC4C(CCC32)C4(Cl)Cl)n1 (stereo not given)
The z-score of the first is lower: -0.56 for the first, -0.52 for the second.

For Cc1cccc2c(C(=O)N(C)C(C)C)cc(-c3cnn(C(C)C)c3)nc12, the z-score was 2.17 (active).
In the case of COc1ccccc1CNC(=O)Nc1nnc(C)s1, the z-score is reported as 4.88 (active).
For CCn1cc(-c2cc(C(=O)N3CCCCCC3)c3ccc(C)c(C)c3n2)cn1, the z-score was 1.92 (active).
For CCCc1ccc(C(=O)N2CCC2c2cccc(OC)c2)cc1 (stereo not given), the z-score was 2.41 (active).
